Consider 40 compounds from PubChem BioAssay.

One may read the inhibition as the relative decrease from the control value, in per cent.

The source made the active and inactive calls.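 Rule for the calls, unless noted: active = visually confirmed hit in the image check and inhibition above 20%; inconclusive = visually confirmed hit but inhibition not above 20%; inactive = no visual hit in the image check.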

The first test can be described thus: inhibitors of mutant huntingtin aggregation, primary screen, imaging, exon1htt(103Q)mCFP cells, high-content imaging (AID 483;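 active = visual image review flags a hit and inhibition of aggregation exceeds 20%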;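 note: compound exposure lasted 3 days before fixation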;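 for nuclei count: percent of the per-plate median nuclei count of sample wells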). As to conditions: exon1htt(103Q)mCFP cell line, aggregate imaging, at 2 µM; inhibition of aggregation: stronger effect = higher value; nuclei count: measured here: cell count, toxicity.
Regarding `Cn1c(SCc2cccc3ccccc23)nnc1-c1ccco1`, the nuclei count amounted to 101% and the inhibition of aggregation is 3.5% (inactive).

`COc1ccc(CC(=O)OCC(=O)NC(=O)NC2CCCCC2)cc1`: the inhibition of aggregation is -0.9% (inactive) and the nuclei count was 80.9%.

Turning to `CCn1c(C)nc2cc(C(=O)OC(C(F)(F)C(F)F)C(F)(F)C(F)F)ccc21`, the nuclei count amounted to 91.2% and the inhibition of aggregation was 12.2% (inactive).

On to `CCCn1c2c(c(O)c(C(=O)NC)c1=O)CCCC2`, for which the nuclei count was determined as 101% and the inhibition of aggregation was -3.3% (inactive).

Regarding `COCCNC(=O)CN(C)S(=O)(=O)c1ccc2c(c1)OCCO2`, the inhibition of aggregation is -1.9% (inactive) and the nuclei count was 101%.

For `O=C(CN1C(=O)CC(c2ccco2)Sc2ccccc21)Nc1ccc2c(c1)OCCO2` (stereo not given), the inhibition of aggregation was -218% (inactive) and the nuclei count came out at 99.6%.

In the case of `COc1ccc2c(c1)CCc1c(C(=O)NCc3cccnc3)noc1-2`, the nuclei count is 103% and the inhibition of aggregation is -6.5% (inactive).

Turning to `OCc1nc(CO)n(Cc2ccccc2)n1`, the nuclei count came out at 112% and the inhibition of aggregation was -12.2% (inactive).

With `CC(=O)Nc1ccc(NC(=O)c2ccccc2N(C)S(C)(=O)=O)cc1`, the nuclei count amounted to 111% and the inhibition of aggregation was -2.3% (inactive).

`Cc1noc(NS(=O)(=O)c2ccc(NC(=O)CCC3CCCC3)cc2)c1C`: the nuclei count worked out at 83.5% and the inhibition of aggregation was -12.2% (inactive).

As to `CCCNC(=O)c1c(N)n(-c2cc(OC)cc(OC)c2)c2nc3ccccc3nc12`, the nuclei count came out at 93.7% and the inhibition of aggregation is 3% (inactive).

For `Cc1ccc(CN2C(=O)CCC2C(=O)NCC2CCCO2)cc1` (stereo not given), the inhibition of aggregation was -27.2% (inactive) and the nuclei count was 91%.

Regarding `COc1ccc(CC(NC(C)=O)C(=O)NC2CCN(c3nc(C)cc(C)c3C#N)CC2)c(OC)c1` (stereo not given), the nuclei count was determined as 121% and the inhibition of aggregation was -12.3% (inactive).

For `CC1(C)CC(=O)c2c(O)cc(O)cc2O1`, the nuclei count worked out at 83.3% and the inhibition of aggregation is -5.4% (inactive).

Regarding `COc1ccc(C2C(C#N)=C(C)NC3=C2C(=O)CC(C)(C)C3)c(OC)c1` (stereo not given), the nuclei count stood at 70.9% and the inhibition of aggregation was 19.6% (inactive).

For `CC(C(=O)OCn1nnc2ccccc2c1=O)N1C(=O)c2ccccc2C1=O` (stereo not given), the nuclei count worked out at 84.6% and the inhibition of aggregation was 13.2% (inactive).

With `CCOCCn1cnc2sc(C(=O)Nc3nc(C)c(C(=O)OCC)s3)c(C)c2c1=O`, the inhibition of aggregation is 2.9% (inactive) and the nuclei count came out at 121%.

For the compound `CCC(=NC(C)c1ccccc1)c1c(O)n(C)c(=O)n(C)c1=O` (stereo not given), the nuclei count is 72.1% and the inhibition of aggregation was 3.2% (inactive).

Regarding `COc1cc(=O)[nH]c(SCc2c(F)c(F)c(F)c(F)c2F)n1`, the nuclei count came to 87.6% and the inhibition of aggregation is 6.7% (inactive).

With `CCCC(=O)N1CCN(c2ccc(NC(=O)c3ccc(Br)o3)cc2)CC1`, the inhibition of aggregation was 7.1% (inactive) and the nuclei count stood at 58.2%.

With `COc1ccc(Cc2nn3c(-c4cc(OC)c(OC)c(OC)c4)nnc3s2)cc1`, the inhibition of aggregation is 17.4% (inactive) and the nuclei count is 95.1%.

Take `CC(C)CCNC(=O)CCNS(=O)(=O)c1ccc(Cl)cc1`: the nuclei count came out at 79.8% and the inhibition of aggregation was 1.9% (inactive).

For `CCn1c(C(=O)OC)cc2c1ccn2-c1ccc(F)cc1`, the inhibition of aggregation is 25% (inactive) and the nuclei count was determined as 99.6%.

As for `O=C(CSc1nnc(Cc2ccccc2)n1C1CCCCC1)N1CCOCC1`, the nuclei count stood at 104% and the inhibition of aggregation is 12.5% (inactive).

In the case of `CC(=O)c1c(C)[nH]c(C(=O)Nc2ccc3c(c2)OCCO3)c1C`, the inhibition of aggregation was -4.8% (inactive) and the nuclei count came to 115%.

`COCCn1nnnc1C(C(C)C)N(Cc1cccnc1)Cc1ccccc1Cl` (stereo not given): the nuclei count amounted to 108% and the inhibition of aggregation is 8.9% (inactive).

For `Cc1c(Cc2ccccc2)sc(N)c1C(N)=O`, the inhibition of aggregation is -0.8% (inactive) and the nuclei count is 115%.

Take `O=C(CN(c1ccc(F)cc1)S(=O)(=O)c1ccc2c(c1)OCCO2)NCC1CCCO1` (stereo not given): the inhibition of aggregation is -6.6% (inactive) and the nuclei count came to 92.4%.

On to `O=C(Nc1ccccc1)c1cccnc1N1CCOCC1`, for which the nuclei count is 110% and the inhibition of aggregation was -5.4% (inactive).

On to `Cc1c(NC(=O)CN2c3cccc4cccc(c34)S2(=O)=O)c(=O)n(-c2ccccc2)n1C`, for which the nuclei count worked out at 103% and the inhibition of aggregation is 1.4% (inactive).

On to `Cc1ccc(S(=O)(=O)NCCC(=O)OCn2nnc3ccccc3c2=O)cc1`, for which the inhibition of aggregation is 5% (inactive) and the nuclei count came to 102%.

For the compound `c1ccc2nc(-c3nc4ccccc4[nH]3)ccc2c1`, the inhibition of aggregation is -19.5% (inactive) and the nuclei count amounted to 85.8%.

`COc1ccc(-n2nnc3c(=O)n(C/C=C/c4ccccc4)cnc32)cc1`: the nuclei count amounted to 102% and the inhibition of aggregation was -19% (inactive).

In the case of `O=C(Nc1ccccc1C(=O)N1CCCCCC1)c1cccc(S(=O)(=O)N2CCOCC2)c1`, the nuclei count stood at 74.5% and the inhibition of aggregation was -11.4% (inactive).

On to `CCOC(=O)C1=C(C)N(C)C(C)=C(C(=O)OCC)C1c1cccnc1`, for which the nuclei count was determined as 93.8% and the inhibition of aggregation is -14.4% (inactive).

Consider `O=C(Nc1ccc(Cc2ccncc2)cc1)C1CC1`, for which the inhibition of aggregation was -6.1% (inactive) and the nuclei count was 100%.

Turning to `CCOC(=O)c1oc2ccccc2c1CSc1nnnn1-c1ccc(OC)cc1`, the inhibition of aggregation is 6.8% (inactive) and the nuclei count turned out to be 95.4%.

Consider `COc1cc(C2c3c(oc4c(C)cc(C)cc4c3=O)C(=O)N2Cc2cccnc2)cc(OC)c1OC` (stereo not given), for which the inhibition of aggregation was 7.3% (inactive) and the nuclei count is 106%.

As for `CC(=O)N1CCc2cc(S(=O)(=O)NCCC3=CCCCC3)ccc21`, the nuclei count is 123% and the inhibition of aggregation is -11.2% (inactive).

`CC1=C(C(=O)OCCOC(C)C)C(c2cc3c(cc2Br)OCO3)C2=C(CCCC2=O)N1` (stereo not given): the nuclei count is 41.8% and the inhibition of aggregation was 8.5% (inactive).

A short description of the next test: inhibitors of E-selectin induction by TNFa, primary screen, imaging, HUVEC, immunofluorescence, MLSMR starter and 10KST1 sets (AID 487).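 For inhibition: signal is fraction of cell area covered by stained E-selectin grains.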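 For nuclei count: 100% = median nuclei count of all wells on the same plate.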 As to conditions: HUVEC TNFalpha-induced E-selectin immunofluorescence imaging, at 2 µM; inhibition: stronger effect = higher value; nuclei count: measured here: cell number, toxicity.
Take `Cn1c(SCc2cccc3ccccc23)nnc1-c1ccco1`: the nuclei count was determined as 103% and the inhibition is -63% (inactive).

Turning to `COc1ccc(CC(=O)OCC(=O)NC(=O)NC2CCCCC2)cc1`, the inhibition was -5.5% (inactive) and the nuclei count was 121%.

On to `CCn1c(C)nc2cc(C(=O)OC(C(F)(F)C(F)F)C(F)(F)C(F)F)ccc21`, for which the nuclei count was 93.6% and the inhibition was -20.9% (inactive).

With `CCCn1c2c(c(O)c(C(=O)NC)c1=O)CCCC2`, the nuclei count was determined as 112% and the inhibition was -40.9% (inactive).

For the compound `COCCNC(=O)CN(C)S(=O)(=O)c1ccc2c(c1)OCCO2`, the nuclei count amounted to 108% and the inhibition was -59.8% (inactive).

Consider `O=C(CN1C(=O)CC(c2ccco2)Sc2ccccc21)Nc1ccc2c(c1)OCCO2` (stereo not given), for which the nuclei count turned out to be 105% and the inhibition was -69.7% (inactive).

With `COc1ccc2c(c1)CCc1c(C(=O)NCc3cccnc3)noc1-2`, the nuclei count stood at 89.1% and the inhibition was -85.6% (inactive).

In the case of `OCc1nc(CO)n(Cc2ccccc2)n1`, the inhibition is 42.4% (inactive) and the nuclei count is 86.8%.

On to `CC(=O)Nc1ccc(NC(=O)c2ccccc2N(C)S(C)(=O)=O)cc1`, for which the nuclei count is 94.4% and the inhibition was -46.3% (inactive).

Take `Cc1noc(NS(=O)(=O)c2ccc(NC(=O)CCC3CCCC3)cc2)c1C`: the inhibition is -147% (inactive) and the nuclei count came out at 115%.

Turning to `CCCNC(=O)c1c(N)n(-c2cc(OC)cc(OC)c2)c2nc3ccccc3nc12`, the nuclei count came to 135% and the inhibition is -89.1% (inactive).

Consider `Cc1ccc(CN2C(=O)CCC2C(=O)NCC2CCCO2)cc1` (stereo not given), for which the inhibition is -16.2% (inactive) and the nuclei count worked out at 97.8%.

As to `COc1ccc(CC(NC(C)=O)C(=O)NC2CCN(c3nc(C)cc(C)c3C#N)CC2)c(OC)c1` (stereo not given), the inhibition was -32.4% (inactive) and the nuclei count was found to be 112%.

For `CC1(C)CC(=O)c2c(O)cc(O)cc2O1`, the inhibition is -55.7% (inactive) and the nuclei count was 99.8%.

Take `COc1ccc(C2C(C#N)=C(C)NC3=C2C(=O)CC(C)(C)C3)c(OC)c1` (stereo not given): the inhibition was 31.4% (inactive) and the nuclei count came to 96%.

In the case of `CC(C(=O)OCn1nnc2ccccc2c1=O)N1C(=O)c2ccccc2C1=O` (stereo not given), the nuclei count amounted to 76.4% and the inhibition is 15.7% (inactive).

Take `CCOCCn1cnc2sc(C(=O)Nc3nc(C)c(C(=O)OCC)s3)c(C)c2c1=O`: the nuclei count is 105% and the inhibition was -9.6% (inactive).

With `CCC(=NC(C)c1ccccc1)c1c(O)n(C)c(=O)n(C)c1=O` (stereo not given), the inhibition was -50.4% (inactive) and the nuclei count turned out to be 133%.

Turning to `COc1cc(=O)[nH]c(SCc2c(F)c(F)c(F)c(F)c2F)n1`, the nuclei count stood at 104% and the inhibition is -11.4% (inactive).

Consider `CCCC(=O)N1CCN(c2ccc(NC(=O)c3ccc(Br)o3)cc2)CC1`, for which the nuclei count is 116% and the inhibition was -64.1% (inactive).

As to `COc1ccc(Cc2nn3c(-c4cc(OC)c(OC)c(OC)c4)nnc3s2)cc1`, the nuclei count is 103% and the inhibition is 20.8% (inactive).

As for `CC(C)CCNC(=O)CCNS(=O)(=O)c1ccc(Cl)cc1`, the nuclei count amounted to 91.3% and the inhibition is -36.9% (inactive).

On to `CCn1c(C(=O)OC)cc2c1ccn2-c1ccc(F)cc1`, for which the inhibition was -86.1% (inactive) and the nuclei count is 105%.

`O=C(CSc1nnc(Cc2ccccc2)n1C1CCCCC1)N1CCOCC1`: the nuclei count was 113% and the inhibition is -264% (inactive).

Take `CC(=O)c1c(C)[nH]c(C(=O)Nc2ccc3c(c2)OCCO3)c1C`: the inhibition is -18.4% (inactive) and the nuclei count was 114%.

Turning to `COCCn1nnnc1C(C(C)C)N(Cc1cccnc1)Cc1ccccc1Cl` (stereo not given), the nuclei count amounted to 111% and the inhibition was -72.3% (inactive).

`Cc1c(Cc2ccccc2)sc(N)c1C(N)=O`: the nuclei count was 113% and the inhibition was -32.2% (inactive).

On to `O=C(CN(c1ccc(F)cc1)S(=O)(=O)c1ccc2c(c1)OCCO2)NCC1CCCO1` (stereo not given), for which the nuclei count stood at 107% and the inhibition is -58.6% (inactive).

As to `O=C(Nc1ccccc1)c1cccnc1N1CCOCC1`, the inhibition was -36.4% (inactive) and the nuclei count amounted to 84.1%.

`Cc1c(NC(=O)CN2c3cccc4cccc(c34)S2(=O)=O)c(=O)n(-c2ccccc2)n1C`: the inhibition is -119% (inactive) and the nuclei count was 141%.

Consider `Cc1ccc(S(=O)(=O)NCCC(=O)OCn2nnc3ccccc3c2=O)cc1`, for which the nuclei count amounted to 119% and the inhibition was -272% (inactive).

Take `c1ccc2nc(-c3nc4ccccc4[nH]3)ccc2c1`: the nuclei count is 101% and the inhibition was -6.9% (inactive).

As for `COc1ccc(-n2nnc3c(=O)n(C/C=C/c4ccccc4)cnc32)cc1`, the nuclei count is 115% and the inhibition is -31.4% (inactive).

As to `O=C(Nc1ccccc1C(=O)N1CCCCCC1)c1cccc(S(=O)(=O)N2CCOCC2)c1`, the nuclei count amounted to 84.2% and the inhibition was -60.5% (inactive).

In the case of `CCOC(=O)C1=C(C)N(C)C(C)=C(C(=O)OCC)C1c1cccnc1`, the inhibition is -55.9% (inactive) and the nuclei count worked out at 115%.

As for `O=C(Nc1ccc(Cc2ccncc2)cc1)C1CC1`, the nuclei count was 118% and the inhibition is -33.5% (inactive).

Take `CCOC(=O)c1oc2ccccc2c1CSc1nnnn1-c1ccc(OC)cc1`: the nuclei count came out at 110% and the inhibition is -102% (inactive).

Turning to `COc1cc(C2c3c(oc4c(C)cc(C)cc4c3=O)C(=O)N2Cc2cccnc2)cc(OC)c1OC` (stereo not given), the inhibition is -4.3% (inactive) and the nuclei count was 97.5%.

`CC(=O)N1CCc2cc(S(=O)(=O)NCCC3=CCCCC3)ccc21`: the inhibition was -71.2% (inactive) and the nuclei count turned out to be 141%.

For `CC1=C(C(=O)OCCOC(C)C)C(c2cc3c(cc2Br)OCO3)C2=C(CCCC2=O)N1` (stereo not given), the inhibition is -37.4% (inactive) and the nuclei count worked out at 105%.
